Bioassay records from PubChem BioAssay.
B2AR arrestin ag: ADRB2 beta-arrestin recruitment; HTLA Tango cells, beta-arrestin recruitment, luciferase luminescence, 18 h; 44,000 tested, under 10 active; Potency, µM (titrated, usually from 46.1 µM), most hits filed as activators; AID 1347077;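 also: potency is read from the fitted curve at half-maximal effect; 0% = DMSO and full agonism = EC100 isoproterenol or metaproterenol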
Target sequence (P07550 whole entry, looked up): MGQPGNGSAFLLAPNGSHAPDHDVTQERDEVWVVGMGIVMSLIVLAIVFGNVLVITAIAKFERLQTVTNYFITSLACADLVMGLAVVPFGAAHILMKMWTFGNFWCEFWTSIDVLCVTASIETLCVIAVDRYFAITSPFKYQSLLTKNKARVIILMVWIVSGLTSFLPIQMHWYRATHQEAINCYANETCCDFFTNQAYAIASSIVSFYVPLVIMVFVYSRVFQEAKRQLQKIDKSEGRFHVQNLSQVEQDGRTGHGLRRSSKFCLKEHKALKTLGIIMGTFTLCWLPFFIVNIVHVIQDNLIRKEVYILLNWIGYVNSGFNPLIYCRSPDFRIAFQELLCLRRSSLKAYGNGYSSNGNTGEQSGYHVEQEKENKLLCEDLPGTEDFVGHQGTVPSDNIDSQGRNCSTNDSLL
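First, Tango cells carrying beta2-AR and beta-arrestin fusions received compound up to 46 microM. After 18 hr at 37 degrees C, luciferase substrate was added for 15 minutes, then luminescence gave %Activity for curve fitting.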
HTT-AS promoter: activates huntingtin-antisense promoter activity. AID 1508624. HEK293 HTT-AS promoter firefly luciferase reporter, 24 h; response scale: percent change from vehicle, -100% = no light. actives 0.24% (n = 48,000). Potency, µM (titrated, usually from 57.5 µM), inactives show top-dose activity change, positive = activation, most hits filed as activators; also: potency is read from the fitted curve at half-maximal effect; nearly all actives have a fitted effect of over 55% in size
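Luminescence was read after Dual-Glo reagent and a 10 min room-temperature incubation. Values were normalized to vehicle (0% activity) and zero RLU (-100% activity). Reporter HEK293 cells had been exposed to compounds (up to 57.5 uM final) for 24 h.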
GALK inhibitor: inhibitors of human galactokinase (GALK); recombinant GALK, Kinase-Glo ATP luminescence, 1 h; Potency, µM (top dose mostly 57.5 µM), without a hit: top-dose activity, negative = inhibition, usual class: inhibitors; 44,000 tested, under 10 active; AID 1347072;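 also: plate controls were full GALK reaction for no effect and reaction lacking GALK for full effect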
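Luminescent ATP-depletion readout (Kinase-Glo Plus, 10 min) after 1 h RT reaction of 5 nM GALK, 35 uM ATP, 100 uM galactose, pH 8.0 HEPES buffer. Decreased kinase activity scored as inhibition.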
PTAP-TSG101 blk: TSG101-PTAP interaction inhibition, HIV-1 budding. Fluorescence polarization, FITC-PTAP peptide/Tsg101, 20 min. 44,000 tested, under 10 active. Q99816. Potency, µM (titrated, usually from 115 µM), most hits filed as inhibitors; also: potency is read from the fitted curve at half-maximal effect; 0% is about no effect
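Fluorescence polarization: Tsg101 binding domain (10 uM final) in 10 mM HEPES pH 7.5, 0.15 M NaCl, 0.01% Tween 20, 3 mM EDTA, 0.1 mM TCEP; compounds pinned; FITC-PTAP peptide 50 nM final; 20 min, r.t.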
HTT prom inh: inhibits huntingtin promoter activity; HEK293 HTT promoter firefly luciferase reporter, 24 h; Potency, µM (highest dose often 57.5 µM), inactives show at the highest dose activity change, negative = inhibition, usual class: inhibitors; actives 0.93% (n = 48,000); AID 1508623; also: potency is read from the fitted curve at half-maximal effect; nearly all actives have a fitted effect of over 50% in size
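HEK293 luciferase promoter-reporter cells (2,500/well) plated 24 h, then compounds added at up to 57.5 uM final for 24 h at 37 °C. Firefly luminescence by Dual-Glo, normalized to vehicle (0%) and zero RLU (-100%).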
NTMT1 inh: inhibitors of human N-terminal methyltransferase NTMT1. NTMT1 MTase-Glo SAH luminescence, purified enzyme. Q9BV86. Potency, µM (top dose mostly 114 µM), inactives show at the top dose activity change, negative = inhibition, most hits filed as inhibitors. AID 1645870. actives 2.5% (n = 59,000);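 also: potency is read from the fitted curve at half-maximal effect; plate controls were DMSO vehicle for no effect and no enzyme for full effect; nearly all actives have a fitted effect of over 65% in size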
Target sequence (Q9BV86 whole entry, looked up): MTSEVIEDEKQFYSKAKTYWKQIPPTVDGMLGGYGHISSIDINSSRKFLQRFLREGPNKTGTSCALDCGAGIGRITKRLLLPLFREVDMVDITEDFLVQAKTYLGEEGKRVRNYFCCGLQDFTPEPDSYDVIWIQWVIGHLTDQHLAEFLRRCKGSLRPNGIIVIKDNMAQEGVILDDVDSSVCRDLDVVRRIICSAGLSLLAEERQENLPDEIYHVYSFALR
Active calls of the source: *; i = inactive; ? = inconclusive; nt = not tested or not shown; ! = not active in a repeat; [ ] = dose if it differs, or a comment. The full list was thinned out, with hits kept by preference. Calls follow the shape of the dose curve; as a rule, active = well fitted curve in the direction sought with a large enough effect; inconclusive = small, poorly fitted or top-dose-only effect, or another doubt; inactive = no such curve, though single readings can be large; an effect the other way counts as inactive or inconclusive.

SMILES	B2AR arrestin ag	HTT-AS promoter	GALK inhibitor	PTAP-TSG101 blk	HTT prom inh	NTMT1 inh
CC(=O)Nc1sc2c(c1Br)CCNC2	nt	nt	nt	nt	nt	14.6%
CN1CCCN(C(=O)c2cccc(-c3ccc(/C=C4\C(=O)Nc5ccc(Cl)cc54)o3)c2)CC1	nt	nt	nt	nt	nt	7.94µM*
COc1ccc(NC(=O)Nc2ccc(-c3nc4ccccc4[nH]3)cc2)cc1OC	nt	nt	nt	nt	nt	-0.5%
C[C@]12CC[C@@H]3c4ccc(O)cc4CC[C@H]3[C@@H]1C[C@@H](O)[C@@H]2O	nt	-1.8%	nt	nt	1.6%	?
Cc1ccc(-n2ncc3c(NCCO)ncnc32)cc1Cl	i	?	3.4%	i	61.9%	35.5µM*
Cc1ccc(-n2ncc(C(=O)NCCN3CCCC3)c2C2CCN(C(=O)OC(C)(C)C)CC2)cc1	i	-13.2%	2.4%	i	-2.0%	?
COc1ccccc1CNC(=O)c1ccc(-c2nc(CN3CCc4ccccc43)c(C)o2)cc1	i	-36.6%	-2.3%	i	17.8µM*	10.8%
CC(=O)c1cccc(Nc2nc(-c3ccccc3Cl)nc3ccccc23)c1	i	-44.1%	-3.1%	i	-31.2%	11.0%
CSc1ccc(CCNc2ncnc3onc(-c4ccc(Cl)cc4)c23)cc1	i	-53.0%	1.3%	i	17.8µM*	3.6%
CC(C)c1ccc(NC(=O)c2ccc(F)c(S(=O)(=O)N3CCc4ccccc4C3)c2)cc1	i	-25.5%	2.1%	i	11.2µM*	5.1%
COc1cc2ccccc2cc1C(=O)Nc1cccc(-c2nc3cc(C)c(C)cc3o2)c1	i	-74.4%	0.0%	i	7.08µM*	?
CCCc1ccc(S(=O)(=O)N2CCC(c3nnc(-c4cccc(C)c4)o3)CC2)cc1	i	-67.5%	6.7%	i	?	79.4µM*
Cc1ccc(NCc2cccn2-c2nnc(N3CCC(C(=O)NCCC(C)C)CC3)s2)cc1	i	-45.3%	3.8%	i	?	?
Cc1csc(NC(=O)c2sc3nc4c(c(C(F)(F)F)c3c2N)CCC4)n1	nt	-89.1%	nt	nt	?	27.1µM*!
CCCCOc1ccc(CNC(=O)c2ccc(-c3nc(CN4CCc5ccccc54)c(C)o3)cc2)cc1	i	-23.0%	-0.4%	i	-23.8%	9.0%
Cc1ccc(NS(=O)(=O)c2cc(Br)cc3c2N(C(=O)C2CC2)CC3)cc1C	i	-61.8%	0.0%	i	5.62µM*	0.8%
Cc1cc(N[S+](=O)([O-])c2ccc(NC(=O)Cn3c(=O)oc4ccc(Cl)cc43)cc2)no1	nt	nt	nt	nt	nt	17.0%
O=S(=O)(c1ccc(Cl)cc1)c1nnn2c1nc(NCc1ccccc1)c1sccc12	i	-8.9%	-8.3%	i	-13.2%	89.1µM*
COc1cccc(C(=O)NC(c2ccc(Cl)cc2)c2cc(Cl)c3cccnc3c2O)c1 (stereo not given)	i	-43.7%	0.0%	i	?	10.3%
Cc1ccc(-c2nccc(=O)n2C(C)C(=O)NCCc2ccccc2)cc1 (stereo not given)	nt	nt	nt	nt	nt	-3.9%
FC(F)(F)c1ccc(-c2nc(NCc3ccc(-c4cccnc4)cc3)c3ccccc3n2)cc1	nt	nt	nt	nt	nt	-5.4%
Cc1nc2cc(-c3cccc(F)c3)nn2c(C)c1CCC(=O)NC1CCCCC1	i	-68.8%	8.8%	i	1.26µM*	-11.1%
Cc1ccc(NCc2cccn2-c2nnc(N3CCC(C(=O)NC(C)C)CC3)s2)cc1	i	-37.8%	-1.6%	i	?	89.1µM*
CCCNS(=O)(=O)c1ccc2nc(NC(=O)c3ccc(F)cc3)sc2c1	i	-11.6%	-0.7%	i	?	8.91µM*
O=C1CCCC2=C1C(c1[nH]ncc1Cl)NC(=NCc1ccco1)N2 (stereo not given)	nt	nt	nt	nt	nt	1.1%
SMILES	B2AR arrestin ag	HTT-AS promoter	GALK inhibitor	PTAP-TSG101 blk	HTT prom inh	NTMT1 inh
O=S(=O)(Nc1ccc(-c2cccnc2)c2cccnc12)c1cccc(C(F)(F)F)c1	nt	nt	nt	nt	nt	13.6%
O=C(Nc1ccc(OC(F)(F)Cl)cc1)c1cnc(N2CC[C@@H](O)C2)c(-c2ccn[nH]2)c1	nt	nt	nt	nt	nt	-5.2%
COc1ccc(NCc2cccn2-c2nnc(N3CCC(C)CC3)s2)c(OC)c1	i	-80.7%	0.2%	i	?	-13.0%
COc1ccc(CNC(=O)c2cnn(-c3ccc(C)cc3)c2-n2cccc2)cc1OC	i	-37.4%	0.0%	i	15.8µM*	-5.5%
CC(=O)N1c2ccc(S(=O)(=O)N3CCN(c4cccc(Cl)c4)CC3)cc2CC1C (stereo not given)	i	-19.9%	0.1%	i	8.4%	-16.4%
COC(=O)c1cccc(NC(=O)c2nsc3ccccc23)c1	i	?	6.7%	i	-34.1%	44.7µM*
Cc1ccc(OCCn2c(CCNC(=O)CCN3CCCCC3)nc3ccccc32)cc1	nt	nt	nt	nt	nt	0.4%[57.5 µM]
O=c1c(Nc2ccc(Br)c(Br)c2)c(Nc2nnc(-c3ccncc3)s2)c1=O	nt	nt	nt	nt	nt	79.4µM*
CC[N+](CC)(CC)CCOc1ccc(/C=C/c2ccccc2)cc1	nt	-33.9%	nt	nt	?	28.2µM*
Cc1ccc(C)c(Nc2nc3nonc3nc2Nc2cccc(C)c2C)c1	?	-88.4%	-1.9%	i	?	10.5%
O=C(Nc1cc(C(F)(F)F)cc(C(F)(F)F)c1)Nc1nnc(-c2ccncc2)s1	nt	nt	nt	nt	nt	16.4%
c1ccc(CNc2nc(NCc3ccccc3)c3ccccc3n2)cc1	nt	-67.0%	nt	nt	?	44.7µM*!
Oc1cccc(-c2c3nc(c(-c4cccc(O)c4)c4ccc([nH]4)c(-c4cccc(O)c4)c4nc(c(-c5cccc(O)c5)c5ccc2[nH]5)CC4)C=C3)c1	nt	-26.9%	nt	nt	?	22.4µM*
